Screening results as filed in PubChem.
GDH-TPI counter: counter-screen for M. tuberculosis FBA inhibitors: GDH-TPI coupled enzymes; inhibition, % at 4.8 µM; GDH-TPI coupled enzyme counterscreen, NADH absorbance; hit rate 1.2% among 360,000;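 also: 0% = DMSO wells and 100% = wells lacking the enzyme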
RecA intein inh: blocks M. tuberculosis RecA intein splicing | P9WHJ3 | cell-free RecA intein splicing, fluorescence | inhibition, % (no concentration beside the values) | hit rate 0.75% among 290,000 | AID 2221; in the data active = inhibition above about 30%;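 also: 0% = vehicle wells and 100% = reference inhibitor control wells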
Mtb FBA inh: inhibitors of M. tuberculosis fructose-bisphosphate aldolase. P9WQA3. purified M. tuberculosis FBA, fluorescence read-out. inhibition, % at 1 µM. hit rate 2.3% among 360,000; in the data active = inhibition above about 27%;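 also: 0% = vehicle and 100% = reference inhibitor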
Target sequence (P9WQA3 whole entry, looked up): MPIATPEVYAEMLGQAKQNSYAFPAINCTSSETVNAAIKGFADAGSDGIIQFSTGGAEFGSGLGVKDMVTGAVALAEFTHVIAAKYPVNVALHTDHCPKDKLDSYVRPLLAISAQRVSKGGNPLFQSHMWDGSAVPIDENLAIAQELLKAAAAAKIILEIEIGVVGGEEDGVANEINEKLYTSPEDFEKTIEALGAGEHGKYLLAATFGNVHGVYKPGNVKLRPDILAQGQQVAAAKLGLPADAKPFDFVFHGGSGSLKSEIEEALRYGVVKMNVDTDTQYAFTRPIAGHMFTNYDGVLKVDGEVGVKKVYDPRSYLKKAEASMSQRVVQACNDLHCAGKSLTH
CCHFV vOTU inh: CCHFV vOTU protease inhibition; hit rate 0.55% among 370,000; inhibition, % at 11.5 µM; Pep-AMC fluorescence; also: 0% = vehicle wells with enzyme and 100% = no enzyme wells
An asterisk follows results filed as active. Sampled rows, rich in hits. Any-hit rate of the full collection: about 4.2%. Rule as the data show it, unless noted: active = inhibition above about 30%; inactive = the rest.

What do the screens show for `O=C(O)c1cc(-c2cc(C(=O)O)c3ccccc3n2)ccc1O`?
GDH-TPI counter: 33*; Mtb FBA inh: 9; CCHFV vOTU inh: 8

Results for O=C(c1ccccc1)c1ncc[nH]1 ?
GDH-TPI counter: 2; RecA intein inh: 1; Mtb FBA inh: -2; CCHFV vOTU inh: 6

What do the screens show for `CCOC(=O)c1cc(NC(=O)c2ccccc2)c(=O)oc1-c1ccccc1`?
GDH-TPI counter: 33*; RecA intein inh: -1; Mtb FBA inh: 2; CCHFV vOTU inh: 0

What do the screens show for `O=C(c1cnc2ccccc2n1)N1CCN(c2ccc(C(F)(F)F)cn2)CC1`?
GDH-TPI counter: 31*; RecA intein inh: 2; Mtb FBA inh: -4; CCHFV vOTU inh: 0

How did Cc1ccccc1-n1c(C)cc(/C=N/NC(=O)c2ccncc2)c1C do in these assays?
GDH-TPI counter: 31*; RecA intein inh: 2; Mtb FBA inh: -1; CCHFV vOTU inh: 3

How did CCCn1c(=NC(=O)c2ccco2)c(C(=O)OCC)cc2c(=O)n3ccccc3nc21 do in these assays?
GDH-TPI counter: 19; RecA intein inh: -132; Mtb FBA inh: active; CCHFV vOTU inh: -330

How did COC(=O)c1cc2c(s1)-c1ccccc1OC2 do in these assays?
GDH-TPI counter: 15; RecA intein inh: -24; Mtb FBA inh: active; CCHFV vOTU inh: -291

What do the screens show for `CCn1c(=S)[nH]c2c(=O)n(C)c(=O)n(C)c21`?
GDH-TPI counter: 11; Mtb FBA inh: -2; CCHFV vOTU inh: 8

How did N[C@@H](Cc1ccc(O)cc1)C(=O)Nc1ccc2ccccc2c1 do in these assays?
GDH-TPI counter: 5; Mtb FBA inh: 6; CCHFV vOTU inh: 5

How did COC(=O)C1CN(Cc2cn(CCOC(C)=O)nn2)CCS(=O)(=O)N1Cc1ccc(F)cc1 (centres undefined) do in these assays?
CCHFV vOTU inh: 1

What do the screens show for `CCOc1cc(C2C(C(=O)c3ccco3)=C(O)C(=O)N2CC2CCCO2)ccc1O` (centres undefined)?
GDH-TPI counter: 3; RecA intein inh: -5; Mtb FBA inh: -1; CCHFV vOTU inh: 2

What do the screens show for `CC1(C)CC(CCNC(=O)CCl)(c2ccccc2)CCO1` (centres undefined)?
GDH-TPI counter: 8; RecA intein inh: 32*; Mtb FBA inh: -2; CCHFV vOTU inh: 10

How did O=c1c2ccccc2nc(N/N=C/c2ccc(O)cc2)n1O do in these assays?
GDH-TPI counter: 32*; RecA intein inh: -7; Mtb FBA inh: 5; CCHFV vOTU inh: -3

Results for CC1C=CCC2C(=O)N(c3ccccc3OC(=O)c3ccco3)C(=O)C12 (centres undefined) ?
GDH-TPI counter: 6; RecA intein inh: 14; Mtb FBA inh: 2; CCHFV vOTU inh: -8

What do the screens show for `O=C(N/N=C/c1cccc(Oc2ccccc2)c1)c1ccc(O)cc1O`?
GDH-TPI counter: 34*; RecA intein inh: 1; Mtb FBA inh: 1; CCHFV vOTU inh: 11

What do the screens show for `CSCCC(NC(=O)c1cccc(C)c1)C(=O)OCC(=O)Nc1c(C)nn(-c2ccccc2)c1C` (centres undefined)?
GDH-TPI counter: -7; RecA intein inh: 4; Mtb FBA inh: 4; CCHFV vOTU inh: 7

Results for CC(C(=O)NCC1CCCO1)N(C(=O)c1snc(C(N)=O)c1N)c1cccc(F)c1 (centres undefined) ?
GDH-TPI counter: 9; RecA intein inh: -4; Mtb FBA inh: 19; CCHFV vOTU inh: -21

What do the screens show for `CCOC(=O)Cn1cc(CN2CCS(=O)(=O)N(Cc3ccc(F)cc3)C(C(=O)OC)C2)nn1` (centres undefined)?
CCHFV vOTU inh: 1

Results for COc1cc(OC)c2c(-c3cccc(-c4ccc(F)c(Cl)c4)c3)cc(=O)oc2c1 ?
GDH-TPI counter: 8; Mtb FBA inh: 1; CCHFV vOTU inh: 4

How did C[C@H](NS(=O)(=O)c1ccccc1F)C(=O)OCC(=O)Nc1ccc2c(c1)OCCO2 do in these assays?
GDH-TPI counter: -13; Mtb FBA inh: -1; CCHFV vOTU inh: -1

What do the screens show for `COc1ccc(S(=O)(=O)N(C)c2nc3ccccc3n3c(CC(C)C)nnc23)cc1`?
GDH-TPI counter: 12; RecA intein inh: 1; Mtb FBA inh: 56*; CCHFV vOTU inh: -5

How did N#Cc1nc(-c2ccc(Cl)cc2)oc1NCc1ccco1 do in these assays?
GDH-TPI counter: 7; RecA intein inh: 0; Mtb FBA inh: 175*; CCHFV vOTU inh: -19

What do the screens show for `N=c1c(C(=O)NCC2CCCO2)cc2c(=O)n3ccccc3nc2n1Cc1ccc(F)cc1` (centres undefined)?
GDH-TPI counter: 0; RecA intein inh: inactive; Mtb FBA inh: active; CCHFV vOTU inh: -91

How did COCCCn1c(C(=O)NCCC2=CCCCC2)cc2c(=O)n3cccc(C)c3nc21 do in these assays?
GDH-TPI counter: 0; RecA intein inh: -3; Mtb FBA inh: 6; CCHFV vOTU inh: -8

What do the screens show for `COc1ccccc1N1CCN(C(=O)CSc2ncccc2-c2nc3ccccc3[nH]2)CC1`?
GDH-TPI counter: 6; RecA intein inh: -1; Mtb FBA inh: 27*; CCHFV vOTU inh: -26

Results for O=C(NCCN1CCOCC1)c1ccc2c(c1)N(Cc1ccccc1)C(=O)CS2 ?
GDH-TPI counter: -8; RecA intein inh: 1; Mtb FBA inh: -7; CCHFV vOTU inh: -12

Results for CCCCNC(=O)c1ccc2c(c1)C(=O)N(Cc1ccncc1)C2=O ?
GDH-TPI counter: 2; RecA intein inh: -4; Mtb FBA inh: -1; CCHFV vOTU inh: 12

Results for Cc1ccc(NC(=O)C2SC(=Nc3ccccc3)C(C(=O)Nc3ccc(Cl)cc3)=C2N)cc1 (centres undefined) ?
GDH-TPI counter: 5; Mtb FBA inh: -3

What do the screens show for `S=P(N1CC1)(N1CC1)N1CC1`?
GDH-TPI counter: 10; Mtb FBA inh: -1; CCHFV vOTU inh: 3

What do the screens show for `CS(=O)(=O)c1ccc(Cl)c(NC(=O)CSc2nnc(-c3cccs3)n2N)c1`?
GDH-TPI counter: -4; Mtb FBA inh: -1; CCHFV vOTU inh: 0

How did O=C(COc1ccccc1C(=O)N/N=C\c1ccc(O)c(O)c1)N/N=C/c1ccc(O)c(O)c1 do in these assays?
GDH-TPI counter: 56*; RecA intein inh: -5; Mtb FBA inh: 1

What do the screens show for `CCOC(=O)N(C)[C@H]1C[C@H]2c3[nH]c4ccccc4c3CCN2C(=O)[C@H]1[C@H](C)O`?
CCHFV vOTU inh: -65

Results for CC(c1ccccc1)C(NC(=O)OCC1c2ccccc2-c2ccccc21)C(=O)O (centres undefined) ?
GDH-TPI counter: 0; RecA intein inh: 1; Mtb FBA inh: -1; CCHFV vOTU inh: 19

Results for CCCCSc1nc2sc3c(c2c(=O)n1-c1ccccc1)CCN(C)C3 ?
GDH-TPI counter: 21; RecA intein inh: -1; Mtb FBA inh: 4; CCHFV vOTU inh: -11

How did C[C@]12c3[nH]c4ccc(Cl)cc4c3CCN1C(=O)[C@@H](CC(=O)NCCC1=CCCCC1)C[C@@H]2C(=O)N1CCOCC1 do in these assays?
GDH-TPI counter: -8; Mtb FBA inh: -1; CCHFV vOTU inh: 9
